Measurements: PubChem BioAssay (NCI)
About 83,000 compounds went through this panel and 20% of them were active in at least one assay; those are over-represented in the sample as a whole.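 Assay: single dose, 48 h. Readout: percent growth (0 = no net growth; negative = cell death). Active: <10.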 Unmarked numbers belong to inactive results. Calls of active or inactive are those of the source.

Columns and labels:
Assay in all cases: NCI-60 one-dose screen, 48 h (100 = growth as untreated, 0 = no growth, -100 = all killed)
Settings in all cases: 10 µM
[1] = test system: HCT-15 colon
[2] = test system: HT29 colon
[3] = test system: SNB-75 CNS
[4] = test system: SNB-19 CNS
[5] = test system: U251 CNS
[6] = test system: PC-3 prostate
[7] = test system: SK-MEL-5 melanoma
[8] = test system: UACC-62 melanoma
[9] = test system: LOX IMVI melanoma
[10] = test system: SK-MEL-28 melanoma

O=C1Nc2cc(Cl)ccc2/C1=C/c1cccc(OCc2ccc(Br)cc2F)c1
growth [1]: 5.07% (active)
growth [2]: 5.13% (active)
growth [3]: -0.373% (active)
growth [4]: 28.6%
growth [5]: -1.12% (active)
growth [6]: 19.3%
growth [7]: -6.52% (active)
growth [8]: 8.35% (active)
growth [9]: -45.9% (active)
growth [10]: 36.4%

O=C(c1ccc(Cl)cc1)C1[C@H](c2ccccc2Br)[C@@H](c2ccccc2)NC12C(=O)Nc1ccc(Br)cc12 (stereo not given in full)
growth [1]: 9.81% (active)
growth [2]: -36% (active)
growth [3]: 31.9%
growth [4]: 36.2%
growth [5]: -29.1% (active)
growth [6]: 6.63% (active)
growth [7]: 14.4%
growth [8]: 19.6%
growth [9]: -100% (active)
growth [10]: 43.8%

COc1ccc(-c2nc(S(=O)(=O)c3ccc(C)cc3)c(S(C)(=O)=O)o2)cc1
growth [1]: -72.6% (active)
growth [2]: -74.8% (active)
growth [3]: 43.6%
growth [4]: 65.5%
growth [5]: -90.3% (active)
growth [6]: 20.8%
growth [7]: 10.1%
growth [8]: -58.2% (active)
growth [9]: -89.1% (active)
growth [10]: -98.2% (active)

CN1C(=O)/C(=C/c2ccc3ncsc3c2)NC1=NC12CC3CC(CC(O)(C3)C1)C2
growth [1]: -7.12% (active)
growth [2]: 3.87% (active)
growth [3]: 25.9%
growth [4]: 16.3%
growth [5]: 16.4%
growth [6]: 16.8%
growth [7]: -90.7% (active)
growth [8]: -7.72% (active)
growth [9]: -52.8% (active)
growth [10]: -18.4% (active)

O=C(COc1ccc(NC(=O)Nc2ccc(Cl)cc2)cc1)N=Nc1c(O)[nH]c2ccc([N+](=O)[O-])cc12
growth [1]: 94.1%
growth [2]: 34.8%
growth [3]: 29.9%
growth [4]: 19.1%
growth [5]: -67.6% (active)
growth [6]: 46.8%
growth [7]: 63.1%
growth [8]: 11.3%
growth [9]: 13.9%
growth [10]: -4.38% (active)

COc1ccc(NC(=O)Cn2c(/C=C/c3ccc(N(C)C)cc3)nc3ccccc3c2=O)cc1
growth [1]: 57%
growth [2]: 44.7%
growth [3]: 84.1%
growth [4]: 70.7%
growth [5]: 23%
growth [6]: 64.5%
growth [7]: 30.7%
growth [8]: 40.9%
growth [9]: 13.8%
growth [10]: 45.6%

COc1ccc(-c2ccc(SCC(=O)Nc3ccc(C#N)cc3)nn2)cc1
growth [1]: 97.3%
growth [2]: 130%
growth [3]: 93.7%
growth [4]: 64.9%
growth [5]: 70.7%
growth [6]: 85%
growth [7]: 94.4%
growth [8]: 72.3%
growth [9]: 84.7%
growth [10]: 97.7%

O=C1NC(=NC23CC4CC(CC(C4)C2)C3)N/C1=C\c1ccc2ncccc2n1
growth [1]: -16.2% (active)
growth [2]: -17.4% (active)
growth [3]: -70.7% (active)
growth [4]: -7.61% (active)
growth [5]: 5.17% (active)
growth [6]: -0.602% (active)
growth [7]: -68.3% (active)
growth [8]: -64.4% (active)
growth [9]: -42.6% (active)
growth [10]: -30.2% (active)

COc1ccc2cc([C@H](C)C(=O)NCc3ccccc3)ccc2c1
growth [1]: 29.1%
growth [2]: 5.25% (active)
growth [3]: 6.97% (active)
growth [4]: 31.7%
growth [5]: 25%
growth [6]: 49.5%
growth [7]: 18.7%
growth [8]: 22.1%
growth [9]: 43%
growth [10]: 64.4%

COc1ccc(CN2[C@H](C(=O)NCCCCCCC(=O)NO)Cc3c([nH]c4ccccc34)[C@H]2C2CC2)cc1
growth [1]: 8.85% (active)
growth [2]: 6.33% (active)
growth [3]: 10.2%
growth [4]: 6.72% (active)
growth [5]: -20.8% (active)
growth [6]: 19.1%
growth [7]: -88% (active)
growth [8]: -68.6% (active)
growth [9]: -100% (active)
growth [10]: 9.84% (active)

Cc1ccn2c(C(=O)c3ccc(Br)cc3)cc(-c3cc(-c4ccc(N(C)C)cc4)c(C#N)c(N)n3)c2c1
growth [1]: 39.7%
growth [2]: 34.6%
growth [3]: 118%
growth [4]: 67.8%
growth [5]: 19.9%
growth [6]: 64.4%
growth [7]: 53.1%
growth [8]: 76.7%
growth [9]: 30.7%
growth [10]: 51.1%

CC(=C(c1ccc(OCCN2CCCCC2)cc1)c1ccc(OCCN2CCCCC2)cc1)c1ccccc1
growth [1]: -0.0525% (active)
growth [2]: -26.2% (active)
growth [3]: 84.1%
growth [4]: 38.7%
growth [5]: 1.29% (active)
growth [6]: 47.5%
growth [7]: -90.9% (active)
growth [8]: -79% (active)
growth [9]: -96.6% (active)
growth [10]: -93.9% (active)

Cc1cccc(-c2nc(Nc3ccccc3C(=O)O)c3ccccc3n2)c1
growth [1]: 14.3%
growth [2]: 39.7%
growth [3]: 55.3%
growth [4]: 21.2%
growth [5]: 26.6%
growth [6]: 29.5%
growth [7]: 6.01% (active)
growth [8]: 28%
growth [9]: 36.4%
growth [10]: 50%

Clc1cccc(N/N=C/c2c[nH]c3ccccc23)n1
growth [1]: 18.9%
growth [2]: 30.4%
growth [3]: 15.5%
growth [4]: 43.2%
growth [5]: 34.7%
growth [6]: 25.2%
growth [7]: 41.7%
growth [8]: 55.1%
growth [9]: 17.9%
growth [10]: 79.8%
